# From the supplement of paper PMC6555819
# Tests used:
# Test in all cases: PBM binding z-score (relative to random genomic background probes); higher = stronger binding; sequences stand for … in GC…GCGATTGACAGCGTAGAATGAAGG
# [1] = test system: PPARg:RXRa DBDmut IVT, anti-RXR (DBD mutation: RXRa K156A/R161A, NR concentration 270 nM, RXRa partner concentration 90 nM)
# Outline: (§1)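 Scanned fluorescence from custom Agilent 4×180K protein-binding microarrays was regression-normalized. Binding z-scores use random background probes as reference. Ligand-free nuclear receptor dimers were incubated on the arrays for 1 h and detected with antibodies against each partner (one per run).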
# [2] = test system: PPARg:RXRa IVT, anti-PPARg (NR concentration 270 nM, RXRa partner concentration 90 nM)
# Outline: as §1
# [3] = test system: PPARg DBDmut:RXRa IVT, anti-PPARg (DBD mutation: PPARg1 K132A/R137A, NR concentration 270 nM, RXRa partner concentration 90 nM)
# Outline: as §1
# [4] = test system: PPARg DBDmut IVT, anti-PPARg (DBD mutation: PPARg1 K132A/R137A, NR concentration 270 nM)
# Outline: as §1
# [5] = test system: PPARg homodimer (NR concentration 180 nM)
# Outline: as §1
# [6] = test system: PXR:RXRa (NR concentration 270 nM, RXRa partner concentration 90 nM)
# Outline: as §1
# [7] = test system: PXR homodimer (NR concentration 270 nM)
# Outline: as §1
# [8] = test system: RARa:RXR (NR concentration 270 nM, RXRa partner concentration 90 nM)
# Outline: as §1
# [9] = test system: RARa homodimer (NR concentration 270 nM)
# Outline: as §1
# [10] = test system: RARb:RXRa (NR concentration 270 nM, RXRa partner concentration 90 nM)
# Outline: as §1
Sequence,PBM binding z-score [1],PBM binding z-score [2],PBM binding z-score [3],PBM binding z-score [4],PBM binding z-score [5],PBM binding z-score [6],PBM binding z-score [7],PBM binding z-score [8],PBM binding z-score [9],PBM binding z-score [10]
CCTACTGGGCCAAGGACATTGATCAGTCAAAGCA,3.42,3.05,-0.364,-0.839,-0.294,-0.555,-0.0775,-0.237,-0.533,0.145
CCTACTGGGCCAAAAAGGTCTTTGATGCCGATAA,3.45,2.65,-0.719,-0.578,-0.284,-0.31,-0.67,-0.184,-0.777,0.422
TCTAGTTGGTCACGGAGGTCGCACACGACGGGTA,2.12,2.88,0.487,0.825,1.19,1.79,-0.0843,1.63,0.349,2.47
CCTAGCAGGCCACTCTGGGTCACTCAAGGCTTGA,2.5,3.22,-0.679,-2.2,0.299,1.04,-0.493,1.32,-0.337,1.55
TAGCCTAGGTCATGCGGGCCGGTATAGTGTCGGC,1.61,2.8,-0.135,-0.829,1.05,1.04,-0.496,2.14,-0.545,3.61
AGAATGAGGTTATACGAAGATCAGGGAAGAAAGT,2.26,2.05,0.807,0.512,0.484,1.04,0.292,1.61,0.714,1.3
CCGACTGGGGCAGAAAGGTTACCATGCCATCCGG,1.38,2.43,-1.53,-1.09,0.386,0.882,-0.381,1.61,-0.141,2
TCTCGGAGGACACGAAAGGTAAGAGCTCGACATC,1.28,-0.239,-1.14,-1.23,-0.641,-0.211,-0.673,-0.135,-0.792,1.59
TCATATAGGTAAAGGCGAAAGTCGAACGATATGA,3.49,2.3,1.22,0.996,0.221,-0.107,0.0413,0.124,0.504,0.399
TATACAGGCTCAAAGGCCAGAGTACGAATGTCGA,-0.518,0.865,0.383,0.281,-0.146,-0.262,-0.323,-0.258,0.14,0.95
TAGGCTAGGTCATTCAGGGGCCAGTATAGAAAGC,2.09,3.13,1.07,0.104,3.69,2.64,0.0687,3.93,0.404,4.12
TCTGCTAGGTCAACGCTGGTCAGCTAATCTGCTA,4.5,4.5,0.648,0.00924,1.34,2,-1.26,2.35,-1.41,4.16
TGTATTAGTTGAAGGGCAACCGACGAGTCCGTTT,0.404,0.87,0.403,1.05,1.27,0.63,0.962,0.3,0.995,1.5
GGGACTGGGGCATCAGCAGGTTACCATAACTTAA,4.49,5.48,0.985,1.98,1.51,1.12,0.678,1.2,0.663,1.33
CCGACTGGGGCAAAAAGGTTACCATACCATCCGG,2.47,2.82,-0.595,-1.12,0.536,1.1,-0.0306,1.87,0.158,2.05
TCTGACAGGTGAAGGTAACTCAGGTACGCAGTCG,2.21,1.39,0.246,-0.0142,0.45,0.483,-0.371,0.82,0.0675,1.28
CCAACTGGGGCATAAGGTTACCATAAGCCAGCCC,4.69,5.04,0.045,-0.438,0.423,0.561,-0.309,1.32,0.288,1.6
TAGAGTAGGTTAGTCGGGGCATTCAGCCAACATA,3.08,3.62,0.961,1.55,1.27,0.576,0.756,0.643,1.35,1.1
ACTATTAGTTGAGACGAGGGCAGCCGATAGGTTG,0.368,0.416,0.598,0.645,0.479,0.456,-0.0477,0.335,0.445,0.854
CCGACTGGGGCAGAAAGGTTACCAGACCATCCGG,1.28,2.02,-0.764,-1.01,0.446,0.737,-0.356,1.47,-0.579,1.89
TCTAGCAGTCCAGAGGGTCACTCAAGAGGTACGG,0.669,0.15,-0.632,-0.476,0.412,1.67,-0.406,2.48,0.0783,2.07
AGAATGACGTTACCAAAGATCAGGGAAACGCTTG,-0.672,-0.0252,0.249,0.258,0.216,-0.527,-0.0125,-0.159,0.157,-0.301
GCGAATGGGGCATCAGCAGGTTACCATAACTTAA,0.757,0.63,-0.741,-0.65,0.165,0.102,-0.437,0.532,-0.444,0.614
TGTCAAAGTTCAAAGGTAAAGTAAGTATCCACAC,0.197,4.58,1.35,1.98,3.26,5.75,3.72,5.81,1.83,5.07
